# From PubChem BioAssay (NCI)
# This is part of a sample that, as a whole, favours compounds with a hit. Of some 83,000 tested, about 20% had one in any assay.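 In brief: 96-well plates, 48 h treatment, single concentration, percent growth endpoint.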 Active and inactive are the calls of the source.
# System: HOP-62 NSCLC
# Assay: NCI-60 one-dose screen, 48 h (100 = growth as untreated, 0 = no growth, -100 = all killed)
# Details: 10 µM unless noted
# Experimental: Growth inhibition of the HOP-62 human Non-Small Cell Lung tumor cell line is measured as a screen for anti-cancer activity. Cells are grown in 96 well plates and exposed to the test compound for 48 hours. Compounds are tested at a single concentration, which is 10^-5 M for most compounds. The reported endpoint is percent growth (GI% or GIPRCNT), where numbers from 0 - 100% represent growth inhibition, and numbers from -100% - 0 represent cell death. For example, a value of 40 represents 60% growth inhibition. A value of 0 means no net growth occurred over the course of the experiment. A value of -40 indicates 40% of cells at the beginning of the experiment died by the end of the experiment. A value of -100 means all cells are dead at the end of the experiment.
# NCI-60 Human Tumor Cell Lines Screen was performed using the standard one-dose NCI protocol, which is described in more detail at https://dtp.cancer.gov/discovery_development/nci-60/default.htm.
# Compounds with GIPRCNT values below 10 were considered active. Activity score was based on GIPRCNT using the following formula: […]
# Score is 0 for GIPRCNT values of 100 or above, 50 for GIPRCNT values of 0, and 100 for GIPRCNT values of -100.
row,SMILES,growth
1,c1ccc(CCn2cccc2)nc1,98% (inactive)
2,CC(=O)CC(c1ccc([N+](=O)[O-])cc1)c1c(O)c2ccccc2oc1=O (stereo not given),102% (inactive)
3,CCCCCCCCN(CCCCCCCC)C(=O)CCl,113% (inactive)
4,O=C1SCN(Cc2ccccc2)CN1Cc1ccccc1,102% (inactive)
5,c1cc(C2CCCCC2)ccc1-c1cnc2nonc2n1,18.5% (inactive)
6,COc1cc(CN(c2ccc(C)cc2)C2OC(=O)c3ccccc32)cc(OC)c1OC (stereo not given),24.8% (inactive)
7,COC1(OC)C2(Cl)CCC1(Cl)C(Cl)=C2Cl,129% (inactive)
8,CCN(CC)CCCCCCCCNc1c2ccc(Cl)cc2nc2ccc(OC)cc12,-67.8% (active)
9,CC1OC(n2c3ccccc3c3c4c(c5c6ccccc6[nH]c5c32)C(=O)N(CCN[C@H]2CCC[C@@H]2N)C4=O)CC(O)C1O (stereo not given in full),30.2% (inactive)
10,COc1cccc(N2CCN(c3ncnc4cc[nH]c34)CC2)c1,34.2% (inactive)
11,O=c1c2cc(Br)cc(Br)c2nc(-c2ccc(Cl)cc2)n1/N=C/c1cccc(F)c1,10.8% (inactive)
12,CCOC(=O)c1ccc(NC(=O)CSC(N)=O)cc1,113% (inactive)
13,CN1C2CCC1/C(=C\c1ccc(Cl)cc1)C(=O)/C2=C/c1ccc(Cl)cc1,85.8% (inactive)
14,Cc1cccc2nc3ccccc3c(Nc3ccc(NS(C)(=O)=O)cc3)c12,35.2% (inactive)
15,CCOC(=O)C(Cc1ccccc1)n1c(O)c(/C=N/c2ncc(Cc3ccc(Cl)cc3Cl)s2)sc1=S (stereo not given),8.75% (active)
16,O=c1c2cc(Br)cc(Br)c2nc(-c2ccc(Cl)cc2)n1/N=C\c1ccccc1F,27.4% (inactive)
17,COc1cc(NC(=O)CSc2nc3ccc(Cl)cc3c(=O)n2-c2ccccc2)cc(OC)c1OC,85.5% (inactive)
18,Cc1c(C(N)=O)sc2ncn(CC(=O)NN=C3CCCCC3)c(=O)c12,104% (inactive)
19,NC(N)=N/N=C/c1ccc(Cl)cc1,75% (inactive)
20,Cc1c(C(=O)Nc2ccccc2F)sc2c(=O)[nH]cnc12,96.1% (inactive)

row,SMILES,growth
1,O=C(NCCN1CCCC1)n1cc(-c2ccncc2)c(-c2cc(O)cc(Cl)c2)n1,92.3% (inactive)
2,CCCCc1nc(Cl)c(C2CC(c3ccc(S(N)(=O)=O)cc3)=NN2c2ccc(C#N)cc2)[nH]1 (stereo not given),90.5% (inactive)
3,O=C(O)c1ccccc1Oc1cc(-c2ccco2)nc(OCCN2CCOCC2)n1,99.9% (inactive)
4,COc1ccccc1-[n+]1cc(-c2ccc(-c3ccccc3)cc2)n2c1CCCCC2,12.6% (inactive)
5,CC(C)CCC(=O)[C@@H](C)[C@H]1[C@@H](OC2OCC(O)C(O)C2NS(C)(=O)=O)C[C@H]2[C@@H]3CC=C4C[C@@H](O)CC[C@]4(C)[C@H]3CC[C@]12C (stereo not given in full),8.62% (active)
6,COc1ccc(-c2conc2-n2nc(-c3ccccc3)nc2-c2ccccc2)cc1,95.9% (inactive)
7,COc1ccc2c(c1)OC1=C(C(=O)OC1)C2c1cc(OC)c2c(c1)OCCO2 (stereo not given),24.1% (inactive)
8,O=C(N/N=C\c1cc(Br)ccc1O)c1ccncc1,15% (inactive)
9,O=C(Nc1cccc(C2=NCCN2)c1)c1ccc(N=Nc2ccc(C(=O)Nc3cccc(C4=NCCN4)c3)cc2)cc1,42.3% (inactive)
10,COc1cc(CN2CCC(N3CCCC3=O)c3ccccc32)cc(OC)c1OC (stereo not given),95.5% (inactive)
11,Nc1ccc(C2=NNC(=O)Cc3cc4c(cc32)OCCO4)cc1Cl,46% (inactive)
12,COc1ccc2nc3cc(Cl)ccc3c(NC(=O)CSc3ccc(Cl)cc3)c2c1,-99.5% (active)
13,Nc1nc(N)c2cc(NCc3ccc(Cl)c(Cl)c3)ccc2n1,-85.6% (active)
14,CC[C@H](C)[C@H](N)C(=O)O,102% (inactive)
15,COc1ccc(-c2cc(C(=O)Nc3ccc(C)cc3)nc3[nH]c(=O)sc23)cc1,84.7% (inactive)
16,CN(C)c1nc(-c2cccs2)n2nc(-c3ccc(Cl)cc3)cc2n1,-39.5% (active)
17,C[N+](C)(C)CCCCCCCCCC[N+](C)(C)C,96.2% (inactive)
18,O=C(Nc1ccccc1)c1cc2ccccc2s1,94.5% (inactive)
19,COc1ccc(C(=O)OC2C(OC3C(O)COC(O[C@H]4C[C@H]5[C@@H]6CC=C7C[C@@H](O)CC[C@]7(C)[C@H]6CC[C@]5(C)[C@H]4[C@H](C)C(=O)CCC(C)C)C3OC(C)=O)OCC(O)C2O)cc1 (stereo not given in full),-32.2% (active)
20,N/C(=N\OC(=O)c1ccccc1)C(C(=O)NOC(=O)c1ccccc1)C1CCCCC1 (stereo not given),-7% (active)
